# Measurements as given in PMC5540273 (PLoS ONE, 2017).
# What was measured:
# Settings in all cases: concentration: 1 μM, replicates: in singlicate; n = 1
# AAK1 = system: AAK1
# ABL1-nonphosphorylated = system: ABL1-nonphosphorylated
# ABL1-phosphorylated = system: ABL1-phosphorylated
# ABL2 = system: ABL2
# ACVR1B = system: ACVR1B
# ACVR1 = system: ACVR1
# ACVR2A = system: ACVR2A
# ACVR2B = system: ACVR2B
# ACVRL1 = system: ACVRL1
# ADCK3 = system: T1, ADCK3
# T1 construct: gene CABC1
# ADCK4 = system: ADCK4
# AKT1 = system: AKT1
# AKT2 = system: AKT2
# AKT3 = system: AKT3
# ALK = system: ALK
# AMPK-alpha1 = system: T2, AMPK-alpha1
# T2 construct: gene PRKAA1
# AMPK-alpha2 = system: T3, AMPK-alpha2
# T3 construct: gene PRKAA2
# ANKK1 = system: ANKK1
# ARK5 = system: T4, ARK5
# T4 construct: gene NUAK1
# ASK1 = system: T5, ASK1
# T5 construct: gene MAP3K5
# 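Also: KINOMEscan kinase panel screen.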
SMILES,%Inh (AAK1),%Inh (ABL1-nonphosphorylated),%Inh (ABL1-phosphorylated),%Inh (ABL2),%Inh (ACVR1B),%Inh (ACVR1),%Inh (ACVR2A),%Inh (ACVR2B),%Inh (ACVRL1),%Inh (ADCK3),%Inh (ADCK4),%Inh (AKT1),%Inh (AKT2),%Inh (AKT3),%Inh (ALK),%Inh (AMPK-alpha1),%Inh (AMPK-alpha2),%Inh (ANKK1),%Inh (ARK5),%Inh (ASK1)
O=C1NC(=O)C(c2ccccc2Cl)=C1Nc1cccc(Cl)c1 [SB-342409],7%,0%,9%,16%,0%,12%,0%,0%,70%,20%,0%,0%,100%,0%,41%,0%,11%,0%,14%,8%
Cl.O=C(Nc1ccc(Oc2ccc3[nH]c(NC(=O)c4ccco4)nc3c2)cc1)Nc1cc(C(F)(F)F)ccc1F [GW683134],5%,96.1%,76%,97.9%,0%,0%,4%,0%,0%,0%,0%,0%,12%,0%,27%,0%,16%,1%,12%,0%
COc1cc(Nc2ccnc3cc(-c4ccncc4)ccc23)cc(OC)c1OC.Cl [GW494610],0%,97.9%,99.4%,93%,86%,99.5%,0%,54%,88%,98.6%,14%,0%,10%,0%,29%,5%,32%,0%,12%,0%
Cc1ccc(NC(=O)c2ccc(Cl)c(Cl)c2)cc1-c1ccc(C(=O)Nc2ccncc2)cc1 [GSK1398460],8%,26%,4%,41%,0%,6%,0%,2%,0%,9%,20%,0%,15%,0%,41%,21%,21%,18%,10%,16%
CCn1c(-c2nonc2N)nc2c(-c3ccccc3)ncc(OCCCN)c21.O=C(O)C(F)(F)F.O=C(O)C(F)(F)F [GSK260205],14%,0%,9%,16%,61%,38%,0%,0%,0%,46%,26%,72%,75%,74%,25%,0%,0%,0%,0%,0%
Cc1ccc(C)c(NC(=O)Nc2ccc(C)c(-c3ccc(C(=O)Nc4ccncc4)cc3)c2)c1 [GSK1398473],11%,0%,0%,14%,0%,18%,0%,3%,0%,14%,25%,0%,0%,0%,38%,15%,0%,0%,17%,0%
CN(c1ccc(NC(=O)Nc2cccc(Cl)c2)cc1)c1ccnc(N)n1.Cl [GW830707],0%,0%,0%,3%,4%,0%,0%,0%,9%,0%,6%,23%,3%,12%,0%,0%,18%,0%,0%,2%
NCCC(NC(=O)c1cc(Br)c(-c2ccnc3[nH]ccc23)s1)c1ccccc1.O=C(O)C(F)(F)F.O=C(O)C(F)(F)F (centres unmarked) [GSK1307810],66%,0%,0%,8%,43%,15%,0%,0%,0%,52%,60%,91.6%,52%,87%,50%,52%,34%,0%,18%,15%
CN(c1ccc(F)c(NC(=O)c2cccc(OC(C)(C)C#N)c2Cl)c1)c1ccc2nc(NC(=O)C3CC3)sc2n1,2%,99%,92.6%,89%,0%,0%,0%,0%,0%,0%,0%,2%,4%,0%,46%,0%,0%,0%,0%,0%
CN1CCN(Cc2ccc(NC(=O)Nc3ccc(N(C)c4ccnc(Nc5ccc(CS(C)(=O)=O)cc5)n4)cc3)cc2)CC1.Cl [GW827654],62%,100%,94.2%,81%,0%,58%,0%,38%,57%,0%,34%,0%,0%,0%,47%,34%,34%,80%,8%,0%
O=C(Nc1n[nH]c2nc(-c3ccccc3O)ccc12)C1CC1 [SB-711880],17%,68%,44%,55%,0%,0%,0%,0%,0%,3%,17%,0%,0%,0%,0%,90%,0%,0%,0%,0%
COc1cccc(-c2nc(-c3ccccc3)[nH]c2-c2ccncc2)c1 [SB-610250],2%,0%,8%,27%,0%,24%,0%,0%,2%,8%,77%,0%,0%,0%,18%,17%,2%,0%,0%,2%
O=C(Nc1n[nH]c2cc(-c3cccs3)ccc12)C1CC1 [SB-731284],73%,81%,61%,0%,0%,0%,0%,17%,0%,0%,0%,0%,0%,0%,28%,0%,0%,45%,0%,0%
Cn1cc(-c2ccc3c(c2)CCN3C(=O)Cc2cc(F)cc(F)c2F)c2c(N)ncnc21 [GSK2634140],0%,82%,29%,57%,15%,0%,0%,0%,0%,6%,19%,0%,0%,0%,8%,18%,13%,12%,20%,0%
N#Cc1cnc2cc(-c3cnc(CNCCN4CCOCC4)s3)ccc2c1Nc1ccc(Oc2ccccc2)cc1 [GW664114],31%,97.4%,49%,58%,0%,0%,0%,0%,0%,0%,36%,0%,0%,0%,34%,21%,30%,45%,10%,5%
O=C(O)C(F)(F)F.O=c1[nH]ccc2nc(N[C@@H]3CCNC3)nc(Nc3ccc4c(c3)S(=O)(=O)CC4)c12 [GSK2181306],87%,53%,66%,26%,0%,15%,0%,3%,0%,14%,15%,0%,0%,47%,86%,89%,81%,97.4%,99.9%,0%
